Measured values reported in PubChem BioAssay (NCATS).
Results filed as inconclusive are left out. Active and inactive are the calls of the source. Calls come from the whole dose curve; as a rule, active = well fitted curve in the direction sought with a large enough effect; inconclusive = small, poorly fitted or top-dose-only effect, or another doubt; inactive = no such curve, though single readings can be large; an effect the other way counts as inactive or inconclusive.

Experiments:
[1] = Quantitative High-Throughput drug screen in 47 multiple myeloma cell lines against the NCATS MIPE library collection: KMM1_JCRB cell viability assay (AID 1918960); note: nearly all actives have a fitted effect of over 30% in size; note: potency is the fitted concentration of half-maximal effect
Outline: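 Luminescence from CellTiter-Glo, taken after 5 min at room temperature, reports cellular ATP as viability. Cells (500 per well) had been treated 48 h at 37 °C with MIPE 4.0 compounds, scaled between DMSO and medium-only controls.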

[2] = Quantitative High-Throughput drug screen in 47 multiple myeloma cell lines against the NCATS MIPE library collection: JIM3_ECACC cell viability assay (AID 1918963; note: nearly all actives have a fitted effect of over 35% in size; note: potency is the fitted concentration of half-maximal effect)
Outline: (§1)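 Primary qHTS used for cherry-picking: cells at 500/well, library compounds for 48 h (37C, 5% CO2), luminescent ATP assay.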

[3] = Quantitative High-Throughput drug screen in 47 multiple myeloma cell lines against the NCATS MIPE library collection: INA6_PLB cell viability assay (AID 1918965; note: nearly all actives have a fitted effect of over 55% in size; note: potency is the fitted concentration of half-maximal effect)
Outline: (§2)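 We plated 500 myeloma cells per well, pinned in MIPE 4.0 compounds, and incubated for 48 hours at 37C. ATP was then quantified with CellTiter-Glo, with DMSO and media-only wells defining 100% and 0%.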

[4] = Quantitative High-Throughput drug screen in 47 multiple myeloma cell lines against the NCATS MIPE library collection: H1112_PLB cell viability assay (AID 1918967; note: nearly all actives have a fitted effect of over 30% in size; note: potency is the fitted concentration of half-maximal effect)
Outline: (§3)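 Relative luminescence from CellTiter-Glo served as the viability signal, referenced to DMSO-treated (100%) and cell-free medium (0%) controls. Treatment lasted 48 hours at 37C with 500 cells per well.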

[5] = Quantitative High-Throughput drug screen in 47 multiple myeloma cell lines against the NCATS MIPE library collection: KMS27_JCRB cell viability assay (AID 1918970); note: nearly all actives have a fitted effect of over 30% in size; note: potency is the fitted concentration of half-maximal effect
Outline: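 CellTiter-Glo luminescence after 48 h drug exposure at 37 °C; 500 cells/well, 1536-well format, pin-tool compound addition; DMSO = 100%, media-only = 0% viability.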

[6] = Quantitative High-Throughput drug screen in 47 multiple myeloma cell lines against the NCATS MIPE library collection: KMS12PE_JCRB cell viability assay (AID 1918972); note: nearly all actives have a fitted effect of over 30% in size; note: potency is the fitted concentration of half-maximal effect
Outline: as §2

[7] = Quantitative High-Throughput drug screen in 47 multiple myeloma cell lines against the NCATS MIPE library collection: KMS20_JCRB cell viability assay (AID 1918973); note: nearly all actives have a fitted effect of over 45% in size; note: potency is the fitted concentration of half-maximal effect
Outline: as §3

[8] = Quantitative High-Throughput drug screen in 47 multiple myeloma cell lines against the NCATS MIPE library collection: NCIH929_DSMZ cell viability assay (AID 1918978); note: nearly all actives have a fitted effect of over 35% in size; note: potency is the fitted concentration of half-maximal effect
Outline: (§4)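 Plated at 500 cells per well, myeloma lines received MIPE 4.0 compounds by pin tool. Following 48 h culture at 37 °C, CellTiter-Glo luminescence gave viability relative to DMSO and media-only controls.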

[9] = Quantitative High-Throughput drug screen in 47 multiple myeloma cell lines against the NCATS MIPE library collection: OCIMY1_PLB cell viability assay (AID 1918979); note: nearly all actives have a fitted effect of over 35% in size; note: potency is the fitted concentration of half-maximal effect
Outline: as §4

[10] = Quantitative High-Throughput drug screen in 47 multiple myeloma cell lines against the NCATS MIPE library collection: MM1S_ATCC cell viability assay (AID 1918980); note: nearly all actives have a fitted effect of over 45% in size; note: potency is the fitted concentration of half-maximal effect
Outline: as §4

[11] = Quantitative High-Throughput drug screen in 47 multiple myeloma cell lines against the NCATS MIPE library collection: MM1R_ATCC cell viability assay (AID 1918981); note: nearly all actives have a fitted effect of over 35% in size; note: potency is the fitted concentration of half-maximal effect
Outline: as §4

[12] = Quantitative High-Throughput drug screen in 47 multiple myeloma cell lines against the NCATS MIPE library collection: JJN3_DSMZ cell viability assay (AID 1918966; note: nearly all actives have a fitted effect of over 50% in size; note: potency is the fitted concentration of half-maximal effect)
Outline: as §3

[13] = Quantitative High-Throughput drug screen in 47 multiple myeloma cell lines against the NCATS MIPE library collection: Karpas25_ECACC cell viability assay (AID 1918968)
Outline: as §3

[14] = Quantitative High-Throughput drug screen in 47 multiple myeloma cell lines against the NCATS MIPE library collection: KMS12BM_JCRB cell viability assay (AID 1918971); note: nearly all actives have a fitted effect of over 35% in size; note: potency is the fitted concentration of half-maximal effect
Outline: (§5)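 Luminescent ATP measurement with CellTiter-Glo gives viability, scaled between DMSO-only wells (100%) and media-only wells (0%). Cells, 500 per well, faced library compounds for 48 hours at 37C.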

[15] = Quantitative High-Throughput drug screen in 47 multiple myeloma cell lines against the NCATS MIPE library collection: KMS26_JCRB cell viability assay (AID 1918975); note: nearly all actives have a fitted effect of over 45% in size; note: potency is the fitted concentration of half-maximal effect
Outline: as §5

[16] = Quantitative High-Throughput drug screen in 47 multiple myeloma cell lines against the NCATS MIPE library collection: KHM11_PLB cell viability assay (AID 1918962); note: nearly all actives have a fitted effect of over 35% in size; note: potency is the fitted concentration of half-maximal effect
Outline: as §1

[17] = Quantitative High-Throughput drug screen in 47 multiple myeloma cell lines against the NCATS MIPE library collection: JIM1_ECACC cell viability assay (AID 1918964; note: potency is the fitted concentration of half-maximal effect)
Outline: as §3

[18] = Quantitative High-Throughput drug screen in 47 multiple myeloma cell lines against the NCATS MIPE library collection: MOLP8_DSMZ cell viability assay (AID 1918977); note: nearly all actives have a fitted effect of over 45% in size; note: potency is the fitted concentration of half-maximal effect
Outline: as §4

[19] = Quantitative High-Throughput drug screen in 47 multiple myeloma cell lines against the NCATS MIPE library collection: MMM1_PLB cell viability assay (AID 1918976)
Outline: as §4

[20] = Quantitative High-Throughput drug screen in 47 multiple myeloma cell lines against the NCATS MIPE library collection: Karpas417_ECACC cell viability assay (AID 1918961); conditions: Karpas417 myeloma viability, CellTiter-Glo ATP luminescence, 48 h; viability (% of DMSO): at 45.8 µM (top of the series)
Outline: as §2

Row | Compound | Potency [1] | Potency [2] | Potency [3] | Potency [4] | Potency [5] | Potency [6] | Potency [7] | Potency [8] | Potency [9] | Potency [10] | Potency [11] | Potency [12] | Potency [13] | Potency [14] | Potency [15] | Potency [16] | Potency [17] | Potency [18] | Potency [19] | Potency [20]
1 | O=C(O)c1cccnc1Nc1cccc(C(F)(F)F)c1 | inactive | inactive | inactive | inactive | inactive | inactive | inactive | inactive | inactive | inactive | inactive | – | – | – | – | – | – | – | – | –
2 | COc1ccc(C2(C#N)CCC(C(=O)O)CC2)cc1OC1CCCC1 (centres undefined) | inactive | inactive | 18.7 µM (active) | – | inactive | inactive | – | – | inactive | 26.4 µM (active) | inactive | inactive | 23.5 µM (active) | inactive | inactive | – | – | – | – | –
3 | CC1(C)NC(=O)N(c2ccc([N+](=O)[O-])c(C(F)(F)F)c2)C1=O | inactive | – | 3.32 µM (active) | 11.8 µM (active) | inactive | inactive | – | – | inactive | – | – | – | – | – | – | inactive | 0.235 µM (active) | inactive | – | –
4 | O=C(CS(=O)Cc1ccco1)NCC=CCOc1cc(CN2CCCCC2)ccn1 (centres undefined) | inactive | – | – | inactive | inactive | inactive | inactive | – | inactive | – | inactive | – | 20.9 µM (active) | inactive | – | – | inactive | – | – | –
5 | Cc1c(OCC(F)(F)F)ccnc1CS(=O)c1nc2ccccc2[nH]1 (centres undefined) | 20.9 µM (active) | – | – | 20.9 µM (active) | inactive | 18.7 µM (active) | – | – | inactive | – | 0.833 µM (active) | 2.64 µM (active) | – | inactive | – | – | – | inactive | – | –
6 | Cc1nccn1CC1CCc2c(c3ccccc3n2C)C1=O (centres undefined) | inactive | – | – | – | inactive | – | – | 26.4 µM (active) | – | 26.4 µM (active) | inactive | inactive | – | – | – | – | – | – | – | –
7 | Cc1cc(=O)c2c(O)c3c(O)cc(=O)c4c3c3c(cc(O)c1c23)C(C)(C)C=4O | – | 0.235 µM (active) | 0.418 µM (active) | 0.59 µM (active) | – | – | 0.0187 µM (active) | – | – | – | 4.18 µM (active) | – | 0.264 µM (active) | 4.69 µM (active) | 6.62 µM (active) | 0.372 µM (active) | 5.9 µM (active) | 2.64 µM (active) | 0.372 µM (active) | –
8 | Cc1ccc(Nc2nccc(N(C)c3ccc4c(C)n(C)nc4c3)n2)cc1S(N)(=O)=O | 14.8 µM (active) | – | 3.72 µM (active) | 16.6 µM (active) | 20.9 µM (active) | 16.6 µM (active) | – | – | – | – | – | 20.9 µM (active) | 16.6 µM (active) | 18.7 µM (active) | 23.5 µM (active) | – | – | – | – | –
9 | CC(S)C(=O)NCC(=O)O (centres undefined) | – | – | – | – | inactive | inactive | – | inactive | inactive | – | inactive | inactive | 1.87 µM (active) | – | – | – | inactive | inactive | – | inactive
10 | O=c1cc(N2CCOCC2)oc2c(-c3ccccc3)cccc12 | inactive | – | – | – | – | inactive | – | – | 11.8 µM (active) | 14.8 µM (active) | 7.43 µM (active) | 16.6 µM (active) | 7.43 µM (active) | 14.8 µM (active) | 7.43 µM (active) | – | – | 7.43 µM (active) | 18.7 µM (active) | –
11 | Cc1nc(-c2ccc(OCC(C)C)c(C#N)c2)sc1C(=O)O | inactive | – | – | inactive | inactive | inactive | inactive | inactive | inactive | inactive | – | – | – | – | – | – | inactive | 2.96 µM (active) | 6.62 µM (active) | –
12 | Nc1cccc2c1CN(C1CCC(=O)NC1=O)C2=O (centres undefined) | inactive | – | – | inactive | inactive | inactive | – | – | – | – | – | 1.71 µM (active) | 4.81 µM (active) | – | 0.605 µM (active) | – | – | inactive | 0.429 µM (active) | –
13 | CC(C)C[C@H](NC(=O)[C@H](Cc1ccccc1)NC(=O)c1cnccn1)B(O)O | – | 0.0235 µM (active) | – | 0.0132 µM (active) | – | – | 0.0148 µM (active) | – | 0.0053 µM (active) | 0.0066 µM (active) | 0.0047 µM (active) | 0.0166 µM (active) | 0.0074 µM (active) | 0.0148 µM (active) | 0.0148 µM (active) | 0.0083 µM (active) | – | 0.0093 µM (active) | 0.469 µM (active) | –
14 | COc1cc(Nc2c(C#N)cnc3cc(OCCCN4CCN(C)CC4)c(OC)cc23)c(Cl)cc1Cl | – | 18.7 µM (active) | 0.418 µM (active) | 9.35 µM (active) | – | – | 1.32 µM (active) | – | – | 29.6 µM (active) | 18.7 µM (active) | 18.7 µM (active) | 1.05 µM (active) | 14.8 µM (active) | 18.7 µM (active) | 5.26 µM (active) | – | – | 20.9 µM (active) | –
